Unmarked numbers belong to inactive results. Calls of active or inactive are those of the source. Rule as the data show it: active = fold change permeability below about 0.7 or above about 1.3; inactive = in between. Positions of bridges follow the written chain, without caps; N, C: chain ends. Non-standard residues stand in square brackets, D forms with d. Residues, ends and D or L forms follow the SMILES beside them. hArg = N=C(N)NCCCC[CH](N)C(=O)O; Mpa = O=C(O)CCS
Assay: modulators of brain endothelial barrier permeability, primary screen, cell-based, FITC-avidin fluorescence, HTS (AID 1963498); also: test concentration not given here
Conditions: actives lie on both sides

| SMILES | fold change permeability |
| --- | --- |
| CCCn1c(=O)c2[nH]c(-c3ccc(S(=O)(=O)O)cc3)nc2n(CCC)c1=O | 1.1 |
| CCCOc1ccccc1-c1nc2n[nH]nc2c(=O)[nH]1 | 1.9 (active) |
| CC(=O)Oc1cc(C(F)(F)F)ccc1C(=O)O | 0.8 |
| COc1ccc(/C=C/C(=O)Nc2ccc(C(F)(F)F)cc2)cc1OC | 1.6 (active) |
| NC(=O)C1CSSCCC(=O)NC(CCCCN=C(N)N)C(=O)NCC(=O)NC(CC(=O)O)C(=O)NC(Cc2c[nH]c3ccccc23)C(=O)N2CCCC2C(=O)N1 (configuration not stated) ([Mpa][hArg]GDWPC-NH2; disulfide 1-7; configuration not given here) | 0.9 |
| CC(C)(C)c1ccc(S(=O)(=O)/C=C/C#N)cc1 | 1.2 |
| O=c1[nH]c(=O)c2nc3ccccc3nc2[nH]1 | 1.3 (active) |
| CN1CCc2cccc3c2[C@H]1Cc1ccc(O)c(O)c1-3 | 1 |
| C[C@@H](O[C@H]1OCCN(Cc2n[nH]c(=O)[nH]2)[C@H]1c1ccc(F)cc1)c1cc(C(F)(F)F)cc(C(F)(F)F)c1 | 1.4 (active) |
| NC(=O)C(=O)O | 0.8 |
| CC(=O)OCC(CCn1cnc2cnc(N)nc21)COC(C)=O | 0.9 |
| O=c1oc(Cl)c(Cl)c2ccccc12 | 1.4 (active) |
| CC[C@H]1OC(=O)[C@H](C)C(=O)[C@H](C)[C@@H](O[C@@H]2O[C@H](C)C[C@H](N(C)C)[C@H]2O)[C@](C)(OC)C[C@@H](C)C(=O)[C@H](C)[C@H]2N(CCCCn3cnc(-c4cccnc4)c3)C(=O)O[C@]12C | 0.7 (active) |
| Nc1nc2c(ncn2[C@@H]2O[C@H](CO)[C@@H](O)[C@@H]2O)c(=O)[nH]1 | 2.1 (active) |
| CCN[C@H]1CN(CCCOC)S(=O)(=O)c2sc(S(N)(=O)=O)cc21 | 1.5 (active) |
| Cn1c(=O)c2c(ncn2CC2OCCO2)n(C)c1=O | 1 |
| CCN(c1nc(N)c(C(=O)N=C(N)N)nc1Cl)C(C)C | 1.4 (active) |
| CN(C)c1ccc(NCc2ccccn2)cc1 | 1.5 (active) |
| N[C@@H](Cc1ccc(O)c(I)c1)C(=O)O | 1.9 (active) |
| OCc1ccc(-c2nn(Cc3ccccc3)c3ccccc23)o1 | 2 (active) |
| N[C@@H](CCC(=O)N[C@@H](CSN=O)C(=O)NCC(=O)O)C(=O)O | 0.8 |
| O=C(Nc1cccc(C(=O)Nc2ccc(S(=O)(=O)O)c3cc(S(=O)(=O)O)cc(S(=O)(=O)O)c23)c1)Nc1cccc(C(=O)Nc2ccc(S(=O)(=O)O)c3cc(S(=O)(=O)O)cc(S(=O)(=O)O)c23)c1 | 0.9 |

From PubChem BioAssay
